# Source: PubChem BioAssay AID618 (Sanford-Burnham Center for Chemical Genomics, 2007)
# Out of some 87,000 compounds screened, about 540 (0.62%) were called active. This is one part of a sample in which actives are shown more often than they occur. The rule behind the calls is not given here. Results with a measured potency or affinity are listed apart.
# Assay: MT1-MMP gene expression reporter suppression – cell-based, luciferase reporter, luminescence (AID 618);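 note: actives suppress MT1-MMP promoter-driven transcription so potencies describe inhibitors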
# Settings: MT1-MMP promoter luciferase reporter cells
row,Compound,outcome
1,CCOC(=O)c1ccc2nc(NC(=O)c3cccs3)sc2c1,inactive
2,Cn1c(=O)c2c(nc(NCc3cccnc3)n2Cc2cccc(C(F)(F)F)c2)n(C)c1=O,inactive
3,CCN(Cc1ccccc1)C(c1cc2cc(C)ccc2[nH]c1=O)c1nnnn1CCOC (stereo not drawn),inactive
4,COc1cccc(C(=O)Nc2ccc(C(=O)O)cc2)c1,inactive
5,C=CCSc1nnc(-c2ccc(Cl)cc2Cl)o1,inactive
6,CCOc1c(S(=O)(=O)N2CCCC2)ccc(Cl)c1Cl,inactive
7,CCCCCCCNC1=CC(=O)CC(c2ccco2)C1 (stereo not drawn),inactive
8,CCN(CC)c1ccc2cc(C(C)=O)c(=O)oc2c1,inactive
9,CCOC(=O)COc1cccc2c(=O)n(CC(=O)NCc3ccc4c(c3)OCO4)ccc12,inactive
10,COc1ccc(C)cc1S(=O)(=O)N(C)CC(=O)Nc1ccc2c(c1)OCO2,inactive
11,COc1ccc(OCCSc2ncn[nH]2)cc1,inactive
12,Cc1ccc(Cn2c(Sc3nnc(C)s3)nc3c2c(=O)[nH]c(=O)n3C)cc1,inactive
13,Cc1cc(=O)oc2cc(OCC(=O)Nc3nnc(C(C)C)s3)ccc12,inactive
14,CC(C)c1nnc(NC(=O)c2sc3ccccc3c2Cl)s1,inactive
15,Cc1noc(C)c1CSc1nnc2n(-c3ccccc3)c(=O)c3ccccc3n12,inactive
16,Cc1cccc(NC(=O)CN2C(=O)COc3ccc(Cl)cc32)c1,inactive
17,C=CCOc1cccc(C2C(C(=O)c3ccco3)=C(O)C(=O)N2CCN2CCOCC2)c1 (stereo not drawn),inactive
18,Clc1ccc(-c2nnc3n2CCCCC3)cc1,inactive
19,c1cnc(-c2nnc3n2CCCCC3)cn1,inactive
20,COc1cc(NS(=O)(=O)c2ccc3c(c2)n(C)c(=O)n3C)cc(OC)c1,inactive
21,CCC1=Nc2cc(C(=O)NCCCOC)ccc2Sc2ccccc21,active
22,Cc1cccc(N=C2NN=C(c3ccc4c(c3)OCCO4)CS2)c1,inactive
23,O=C(/C=C/Nc1ccc(F)cc1)c1ccco1,inactive
24,COc1cc(C2CC(=O)n3c(nc4ccccc43)S2)cc(OC)c1OC (stereo not drawn),inactive

row,Compound,outcome
1,CCOC(=O)N1CCN(C(=O)c2ccc3c(c2)sc2nc(-c4ccccc4)cn23)CC1,inactive
2,CCOC(=O)N1CCN(C(=O)CN(C2CCCCC2)S(=O)(=O)c2ccc(Cl)cc2)CC1,inactive
3,COc1cc(C2CC(=O)c3c([nH]c(C(=O)OCCOC(C)C)c3C)C2)cc(OC)c1OC (stereo not drawn),inactive
4,O=C(CCn1c(=O)[nH]c2ccsc2c1=O)N1CCN(c2cccc(Cl)c2)CC1,inactive
5,O=C(c1cc(-c2ccc(F)cc2)on1)N1CCCC1,inactive
6,CCOC(=O)c1nn(-c2ccc3c(c2)CCN3C(C)=O)cc1O,active
7,Cc1cc(C(=O)Nc2ccccc2)oc1C,inactive
8,C#CC[N+]1(CC#Cc2ccccc2)CCOCC1,inactive
9,O=C(CSc1ncnc2ccccc12)N1CCN(c2ccccc2)CC1,inactive
10,c1coc(CN2CN=C(Nc3nc4ccccc4s3)NC2)c1,inactive
11,Nc1cccc(-c2nc3ccccc3s2)c1,inactive
12,COc1ccc2[nH]c3nc(SC(C)C)nnc3c2c1,active
13,O=C(OC1CCOC1=O)c1ccc(-c2nc3ccccc3s2)s1 (stereo not drawn),inactive
14,O=C(Nc1ccc(CN2CCOCC2)cc1)c1cc2ccccc2o1,inactive
15,CC(Oc1ccc(Cl)cc1Cl)C(=O)NCc1ccncc1 (stereo not drawn),inactive
16,CCOc1ccccc1C1CC(=O)Nc2cc3c(cc21)OCO3 (stereo not drawn),active
17,Cc1ccc(-c2cc(C(=O)N3CCCC3)no2)cc1,active
18,Cc1ccc(NC(=O)c2ccc(S(=O)(=O)N3CCCC3)cc2)cc1,inactive
19,CCOC(=O)c1[nH]c(C)c(C(=O)Nc2ccc(C)c(Cl)c2)c1C,inactive
20,CCOC(=O)c1[nH]c(C)c(C(=O)Nc2cc(Cl)ccc2C)c1C,active
21,COc1ccc2nc(NC(=O)C3COc4ccccc4O3)sc2c1 (stereo not drawn),inactive
22,O=C(N1CCCC1)N1CCN(c2ncnc3c(-c4ccc(Cl)cc4)nsc23)CC1,inactive
23,CNc1cc(C)nc(-n2nc(C)cc2C)n1,inactive
24,Cc1ccc(C)c(NC(=O)CSc2nnc(-c3ccccc3)o2)c1,inactive

row,Compound,outcome
1,Cc1ccc(OCc2nc(-c3ccccn3)no2)cc1,inactive
2,O=C(O)CSC1CC(=O)N(c2ccc(Cl)c(Cl)c2)C1=O (stereo not drawn),inactive
3,Cn1c(-c2ccc(F)cc2)cnc1SCC(=O)N1CCCCC1,inactive
4,COc1ccc2c(=O)c(-c3nc(C)cs3)coc2c1,active
5,COc1ccc(N/C=C(\C#N)c2ccc(OCCCF)cc2)cc1,inactive
6,O=C(CCCOc1ccc(Cl)cc1)N1CCCCCC1,inactive
7,COc1nc(-c2ccc(C)cc2)ccc1-c1noc(-c2ccco2)n1,inactive
8,COc1ccc(-c2nc3c(n2O)CCCC3=O)cc1OC,inactive
9,CN(C)c1ccc(C(=O)c2ccccc2)cc1,inactive
10,CN1Cc2cc(C(=O)c3ccccc3O)cnc2NC1=O,inactive
11,CC(C)NC(=O)c1ccccc1NC(=O)c1ccccc1N(C)S(C)(=O)=O,inactive
12,CC(C)C(=O)Nc1ccc2oc(-c3cc(F)c(F)cc3Cl)nc2c1,inactive
13,Cc1cc(NC(=O)CS(=O)(=O)c2cn(Cc3ccc(F)cc3)c3ccccc23)no1,inactive
14,Cc1cc(=O)[nH]c(-n2nc(C)cc2C)n1,inactive
15,C[C@@H](NC(=O)c1coc(=O)c(Br)c1)c1ccccc1,inactive
16,CCn1c(C)nc2cc(S(=O)(=O)N3CCCC3)ccc21,inactive
17,COc1ccc(Cn2c3nc4ccccc4nc3c3c(=O)n(Cc4ccco4)c(C)nc32)cc1,inactive
18,CCNC1=C(Cl)C(=O)c2ccccc2C1=O,inactive
19,CCn1c(C(=O)Nc2ccsc2C(=O)OC)cc2sc(Cl)cc21,inactive
20,CCOC(=O)/C(=C\c1cccnc1)C(=O)c1cc(C(C)=O)c(Nc2ccccc2)s1,active
21,COc1ccc(-n2nnnc2SCC(=O)NCCc2ccc(OC)c(OC)c2)cc1,inactive
22,COc1ccc(CNC(=O)c2ccc3c(c2)N(C)C(=O)CS3=O)cc1 (stereo not drawn),inactive
23,Brc1cccc(-c2nc(-c3ccncc3)no2)c1,inactive
24,Cc1nc(CC(=O)c2c(C)cc(O)cc2O)cs1,inactive

row,Compound,outcome
1,COC(=O)c1ccccc1NC(=O)Cn1c(=O)oc2ccc(Cl)cc21,inactive
2,COc1ccc(-c2c(C)n([O-])c3c([n+]2=O)CCCC3)cc1,inactive
3,COc1ccc(-c2cn3c(n2)CCC3)cc1,inactive
4,O=C(O)CCc1nn2cc(-c3ccccc3)nc2[nH]c1=O,inactive
5,CCC(SCC(=O)OC)C(=O)Nc1nnc(C(C)C)s1 (stereo not drawn),inactive
6,CN1CCN(c2ccccc2NC(=O)c2ccc(-c3ccccc3)cc2)CC1,inactive
7,CCNS(=O)(=O)c1ccc(NC(=O)Cc2ccc(F)cc2)cc1,inactive
8,O=C1[C@@H]2C(c3ccccc3Cl)=NO[C@@H]2C(=O)N1Cc1ccccc1,inactive
9,CN(C(=O)c1ccno1)c1nnc(-c2cnccn2)s1,inactive
10,COc1cc(C)c(C(C)C)cc1S(=O)(=O)n1ccnc1,inactive
11,N#CC1=C(N)C(C#N)(C#N)[C@H](c2ccoc2)[C@H]2CN(Cc3ccccc3)CC=C12,active
12,O=S(=O)(c1ccc(Oc2ccc(S(=O)(=O)N3CCOCC3)cc2)cc1)N1CCOCC1,inactive
13,COc1ccc(-c2nnc(-c3ccc(N)cc3)o2)cc1,inactive
14,c1cc(-c2noc(-c3ccc4c(c3)OCO4)n2)ccn1,inactive
15,O=C(CN1C(=O)C2C3C=CC(C3)C2C1=O)Nc1nc2ccccc2[nH]1 (stereo not drawn),inactive
16,Cc1ccc(C)c(Cn2nnc3c(=O)[nH]c(C4CCN(C(=O)c5cccs5)CC4)nc32)c1,inactive
17,CCOc1cccc(NC(=O)C2CC(=O)N(C)C2)c1 (stereo not drawn),inactive
18,C/C(=C\C(=O)c1cccnc1)Nc1ccc(C(=O)O)cc1,inactive
19,CC(C)(C)c1ccc(C2(C)NC(=O)N(CC(=O)Nc3ccc4c(c3)OCO4)C2=O)cc1 (stereo not drawn),inactive
20,Cc1cnc(C)c(N2CCC(C(=O)NC(C)c3cccs3)CC2)n1 (stereo not drawn),inactive
21,COc1ccc2nc(-c3cccc(N)c3)[nH]c2c1,inactive
22,CC(C)N=Cc1c(O)[nH]c2ccccc12,inactive
23,Cc1ccc(-c2nc(-c3cccnc3)no2)cc1,inactive
24,Cc1ccccc1-n1nc(C(=O)c2cccs2)cc(-c2nc3ccccc3[nH]2)c1=N,inactive

row,Compound,outcome
1,COc1ccc(C(=O)/C=C/Nc2cccc(C)n2)cc1OC,inactive
2,CCOc1cc(/C=N/n2cnnc2)cc(Br)c1O,inactive
3,CSc1ccccc1N=CC1=C(O)CC(C)(C)CC1=O,inactive
4,COc1ccc2[nH]c3nc(SCc4nnc(-c5ccccc5)o4)nnc3c2c1,inactive
5,COC(=O)C(C)Sc1ncnc2c1nnn2-c1ccc(F)cc1 (stereo not drawn),inactive
6,COC(=O)c1ccc(OC(=O)c2ccc(OCc3c(C)noc3C)c(OC)c2)cc1,inactive
7,Nc1ccc(-c2nc3c(Cl)c(N)ccc3[nH]2)cc1,inactive
8,CCOC(=O)CON1C(=O)c2ccccc2C1=O,inactive
9,O=C(Nc1nc2ccccc2[nH]1)c1ccccc1F,active
10,COC(=O)c1ccc(-c2nc3ccc(C)cc3o2)cc1,inactive
11,CS(=O)(=O)Nc1ccc(C(=O)Nc2ccc3c(c2)OCCO3)cc1,inactive
12,O=C(NCCCCCNC(=O)c1ccco1)c1ccco1,inactive
13,Cc1ccc(C(=O)CC2(O)C(=O)N(Cc3ccc4c(c3)OCO4)c3ccccc32)cc1 (stereo not drawn),inactive
14,CCCCCOc1ccc(C(=O)C(c2ccccc2)N2CCOCC2)cc1 (stereo not drawn),inactive
15,Cc1sc2nc(SCC(=O)N3CCCC3)[nH]c(=O)c2c1C,inactive
16,CCOc1ccccc1NC(=O)Cn1nnc(C(=O)NCc2ccco2)c1N,inactive
17,NCCCCCc1nnc(SCc2cccc(Cl)c2)o1,inactive
18,Cc1cc2nc(-c3ccc(NC(=O)C(C)C)cc3)oc2cc1C,inactive
19,CCOc1cc(OCC)cc(C(=O)O)c1,inactive
20,CCOC(=O)/C(=C/Nc1ccccc1)[N+](=O)[O-],inactive
21,Cc1ccc(C2/C(=C(\O)c3ccc4c(c3)OCCO4)C(=O)C(=O)N2CCCN(C)C)o1 (stereo not drawn),inactive
22,O=C(NCc1ccccc1)C(c1cccnc1)N(Cc1ccco1)C(=O)c1ccccn1 (stereo not drawn),inactive
